Assay results taken from PubChem BioAssay (NCI).
Compounds without any hit were thinned out: in the full panel of roughly 79,000, 15% have a hit. Active and inactive are the calls of the source. No stated cut-off is given here; in the data, active means growth inhibition above about 70%; inactive means the rest.

Experiments:
[1] = NCI Yeast Anticancer Drug Screen. Data for the rad52 strain (AID 147);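 further: 0% = growth of vehicle-treated control cultures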; settings: S. cerevisiae rad52 mutant growth inhibition, hits give high values
Method in brief: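 Growth of repair-deficient yeast cells was compared between compound-treated and vehicle-treated cultures to give percent inhibition.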

[2] = NCI Yeast Anticancer Drug Screen. Data for the wt1 strain (AID 149);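 further: 0% = growth of vehicle-treated wt1 cultures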; settings: S. cerevisiae wt1 strain (SPY 50644) growth inhibition, hits give high values
Method in brief: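 Readout: yeast growth inhibition, normalised to vehicle controls, in the wt1 strain exposed to test compounds.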

[3] = NCI Yeast Anticancer Drug Screen. Data for the rad50EPP+ strain (AID 151);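 further: 0% = growth of vehicle-treated control cultures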; settings: S. cerevisiae rad50 mutant strain, hits give high values
Method in brief: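 Measured: growth inhibition of rad50EPP+ yeast. Reference: vehicle-treated controls. Screen uses strains with defined genetic alterations in DNA damage repair or cell cycle control.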

[4] = NCI Yeast Anticancer Drug Screen. Data for the mgt1 strain (AID 153); settings: S. cerevisiae mgt1 mutant growth inhibition, hits give high values
Method in brief: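 Compounds were applied to mgt1 mutant yeast, and growth was then compared against vehicle-treated control cultures to give percent inhibition.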

[5] = NCI Yeast Anticancer Drug Screen. Data for the rad50 strain (AID 155);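 further: 0% = growth of vehicle-only cultures of the same strain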; settings: S. cerevisiae rad50 strain growth inhibition, hits give high values
Method in brief: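 Compounds were tested on a yeast strain with an engineered DNA damage repair alteration; the reported value is growth inhibition normalised to vehicle treatment.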

[6] = NCI Yeast Anticancer Drug Screen. Data for the mec2-1 strain (AID 157); settings: S. cerevisiae mec2-1 strain, hits give high values
Method in brief: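 Compounds were applied to mec2-1 yeast cells. Their growth was then compared with that of vehicle-treated cultures to give growth inhibition.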

[7] = NCI Yeast Anticancer Drug Screen. Data for the rad14 strain (AID 159);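 further: 0% = growth of vehicle-treated control cultures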; settings: S. cerevisiae rad14 strain growth inhibition, hits give high values
Method in brief: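 Compound-treated yeast with a defined DNA-repair lesion; growth inhibition normalised to vehicle-treated cultures.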

[8] = NCI Yeast Anticancer Drug Screen. Data for the sgs1 mgt1 strain (AID 161);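 further: 0% = growth of cultures given vehicle only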; settings: S. cerevisiae sgs1 mgt1 strain, hits give high values
Method in brief: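 Yeast cells carrying a defined DNA-repair defect were exposed to test compounds. Growth inhibition was measured relative to vehicle-treated controls.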

[9] = NCI Yeast Anticancer Drug Screen. Data for the CLN2oe strain (AID 163);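 further: 0% = growth of vehicle-only control cultures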; settings: S. cerevisiae CLN2oe strain, hits give high values
Method in brief: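 Cells of an engineered yeast line with disturbed cell-cycle regulation are treated with compound. Inhibition of growth is then calculated relative to the vehicle-treated reference.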

[10] = NCI Yeast Anticancer Drug Screen. Data for the cln2 rad14 strain (AID 165);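 further: 0% = growth equal to vehicle treated cultures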; settings: S. cerevisiae cln2 rad14 strain, hits give high values
Method in brief: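 Strain: cln2 rad14 yeast, altered in cell cycle control and DNA damage repair. Read-out: growth inhibition vs vehicle.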

[11] = NCI Yeast Anticancer Drug Screen. Data for the bub3 strain (AID 167); settings: S. cerevisiae bub3 mutant strain, hits give high values
Method in brief: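 Growth of a checkpoint-deficient yeast mutant is measured after compound exposure. Values represent inhibition relative to vehicle.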

[12] = NCI Yeast Anticancer Drug Screen. Data for the wt2 strain (AID 169);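 further: 0% = growth of vehicle-treated yeast cultures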; settings: S. cerevisiae wt2 strain growth inhibition, hits give high values
Method in brief: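 Growth of compound-treated yeast is measured and expressed as inhibition relative to vehicle-only controls.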

[13] = NCI Yeast Anticancer Drug Screen. Data for the mlh1 strain (AID 171);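 further: 0% = growth of vehicle-treated control cultures of the same strain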; settings: S. cerevisiae mlh1 strain growth inhibition, hits give high values
Method in brief: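 Test agents were incubated with yeast bearing a defined DNA damage repair or cell cycle control alteration; values are growth inhibition normalised to vehicle-treated cultures.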

[14] = NCI Yeast Anticancer Drug Screen. Data for the sgs1 strain (AID 173);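 further: 0% = growth of vehicle-only control cultures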; settings: S. cerevisiae sgs1 mutant, hits give high values
Method in brief: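 Strain with an altered DNA repair or cell cycle pathway exposed to compound. Growth then measured. Value = inhibition versus vehicle control.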

[15] = NCI Yeast Anticancer Drug Screen. Data for the mlh1 rad18 strain (AID 175); settings: S. cerevisiae mlh1 rad18 strain growth inhibition, hits give high values
Method in brief: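 A repair-deficient yeast strain is exposed to test compound, and growth is scored relative to vehicle-treated controls.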

[16] = NCI Yeast Anticancer Drug Screen. Data for the rad18 strain (AID 177); settings: S. cerevisiae rad18 mutant growth inhibition, hits give high values
Method in brief: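 DNA-repair-defective yeast; compound treatment; growth inhibition scored against vehicle.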

[17] = at 5.0 µM (retest, dose inferred, filed as 0.5)
[18] = at 50.0 µM (retest, dose inferred, filed as 5.0)

Measured: growth inhibition

CC(=O)c1cc2c(Cl)cc(Cl)cc2oc1=O
active: [5]; [18] 83% | [6]; [17] 77% | [6]; [18] 94% | [10]; [18] 71% | [15]; [18] 96%
inactive: [1]; at 1.2 µM 20% | [1]; at 3.7 µM 19% | [1]; at 11.0 µM 4% | [1]; at 33.0 µM 9% | [1]; at 100.0 µM 20% | [2]; at 1.2 µM -38% | [2]; at 3.7 µM -33% | [2]; at 11.0 µM -38% | [2]; at 33.0 µM -33% | [2]; at 100.0 µM -22% | [3]; at 1.2 µM -15% | [3]; at 3.7 µM -16% | [3]; at 11.0 µM -2% | [3]; at 33.0 µM -10% | [3]; at 100.0 µM 15% | [4]; at 1.2 µM 9% | [4]; at 3.7 µM 5% | [4]; at 11.0 µM -13% | [4]; at 33.0 µM -4% | [4]; at 100.0 µM 6% | [5]; at 1.2 µM -24% | [5]; at 3.7 µM -17% | [5]; [17] 30% | [5]; at 11.0 µM -13% | [5]; at 33.0 µM -20% | [5]; at 50.0 µM -5.9% | [5]; at 100.0 µM -5% | [6]; at 1.2 µM 8% | [6]; at 3.7 µM 0% | [6]; at 11.0 µM -14% | [6]; at 33.0 µM 3% | [6]; at 50.0 µM 53.8% | [6]; at 100.0 µM -8% | [7]; at 1.2 µM -19% | [7]; at 3.7 µM -21% | [7]; at 11.0 µM -13% | [7]; at 33.0 µM -6% | [7]; at 100.0 µM 14% | [8]; [17] -8% | [8]; [18] 20% | [9]; at 1.2 µM -26% | [9]; at 3.7 µM -22% | [9]; at 11.0 µM -7% | [9]; at 33.0 µM -10% | [9]; at 100.0 µM -5% | [10]; [17] 64% | [11]; at 1.2 µM -21% | [11]; at 3.7 µM -17% | [11]; [17] 24% | [11]; at 11.0 µM -4% | [11]; at 33.0 µM -25% | [11]; [18] 46% | [11]; at 100.0 µM 13% | [12]; at 1.2 µM -22% | [12]; at 3.7 µM -27% | [12]; at 11.0 µM -34% | [12]; at 33.0 µM -40% | [12]; at 100.0 µM -18% | [13]; at 1.2 µM -36% | [13]; at 3.7 µM -35% | [13]; at 11.0 µM -32% | [13]; at 33.0 µM -12% | [13]; at 100.0 µM -5% | [14]; at 1.2 µM -31% | [14]; at 3.7 µM -40% | [14]; at 11.0 µM -29% | [14]; at 33.0 µM -15% | [14]; at 100.0 µM -42% | [15]; [17] 35% | [15]; at 50.0 µM 1.3% | [16]; at 1.2 µM 10% | [16]; at 3.7 µM -3% | [16]; at 11.0 µM -11% | [16]; at 33.0 µM -11% | [16]; at 100.0 µM -6%
